Assay results: PubChem BioAssay (NCI)
Compounds without any hit were thinned out: in the full panel of roughly 83,000, 20% have a hit.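 Single-concentration screen, 48 h exposure, 96-well plates. Endpoint: percent growth. Below 10 = active.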 Values without a mark were called inactive. Calls of active or inactive are those of the source.

Experiments:
Assay in all cases: NCI-60 one-dose screen, 48 h (100 = growth as untreated, 0 = no growth, -100 = all killed)
Conditions in all cases: 10 µM unless noted
HCT-15 colon = test system: HCT-15 colon
HT29 colon = test system: HT29 colon
SNB-75 CNS = test system: SNB-75 CNS
SNB-19 CNS = test system: SNB-19 CNS
U251 CNS = test system: U251 CNS
PC-3 prostate = test system: PC-3 prostate
SK-MEL-5 melanoma = test system: SK-MEL-5 melanoma
UACC-62 melanoma = test system: UACC-62 melanoma
LOX IMVI melanoma = test system: LOX IMVI melanoma
SK-MEL-28 melanoma = test system: SK-MEL-28 melanoma

Row | Compound | growth (HCT-15 colon) | growth (HT29 colon) | growth (SNB-75 CNS) | growth (SNB-19 CNS) | growth (U251 CNS) | growth (PC-3 prostate) | growth (SK-MEL-5 melanoma) | growth (UACC-62 melanoma) | growth (LOX IMVI melanoma) | growth (SK-MEL-28 melanoma)
1 | CC(O)CN(CC(C)O)N(CC(C)O)CC(C)O (stereo not given) | 93.6% | 99.3% | 93.1% | 99.1% | 90.9% | 99.4% | 105% | 102% | 93.7% | 107%
2 | COc1cccc(NC(=O)NCCNc2nccc(-c3c(-c4ccc(F)cc4)nc4sccn34)n2)c1 | 56.4% | 39.8% | 48.3% | 86.3% | 77.6% | 89.9% | 61.6% | 68.2% | 72.6% | 92.2%
3 | C[C@]12C=CC(=O)C=C1[C@@H](F)C[C@@H]1[C@@H]2[C@@H](O)C[C@@]2(C)[C@H]1CC[C@]2(O)C(=O)CO | 108% | 103% | 145% | 96.2% | 108% | 97.1% | 120% | 110% | 103% | 124%
4 | COc1ccc(/C=C2\SC(=O)N(Cc3cc(=O)oc4ccc(OC)cc34)C2=O)cc1 | 89.9% | 95.8% | 74.3% | 87% | 98.9% | 93.1% | 87.4% | 66.3% | 85.7% | 95.1%
5 | CCn1cnc(C[C@H](NC(=O)[C@@H](NC(=O)Nc2cc(C(F)(F)F)cc(C(F)(F)F)c2)C(C)(C)C)C(=O)OC)c1 | -68% [100 µM] (active) | -82.9% [100 µM] (active) | -98.8% [100 µM] (active) | -98.2% [100 µM] (active) | -94.5% [100 µM] (active) | -91.2% [100 µM] (active) | -98% [100 µM] (active) | -98.7% [100 µM] (active) | -87.4% [100 µM] (active) | -96% [100 µM] (active)
6 | CC(=O)NCCN | 94% | 101% | 89.7% | 98.8% | 97.3% | 92.3% | 108% | 102% | 93.3% | 108%
7 | CC(=O)Nc1ccc(CC#N)cc1Br | 105% | 104% | 91% | 103% | 104% | 95.6% | 97.8% | 99.6% | 106% | 114%
8 | Brc1ccc(-c2nc3ccccc3s2)cc1 | 91.6% | 107% | 80.6% | 94.9% | 96.1% | 83.6% | 94.4% | 89.1% | 89.5% | 109%
9 | O=C1C(Br)=CC2C1C1C3CCC3C2(Br)C12OCCO2 (stereo not given) | 19% | 8.84% (active) | 56.3% | 81% | 35.3% | 32% | 67.3% | 54.9% | 8.55% (active) | 55.7%
